# Laboratory results published in PubChem BioAssay (NCATS).
# Results filed as inconclusive are left out. Where a call stands in place of a potency, no number is given. The source made the active and inactive calls. The call rests on the fitted dose curve; in most records, active means well fitted inhibition curve with a large enough effect; inconclusive means small, poorly fitted or top-dose-only effect; inactive means flat fitted curve, though single readings scatter.
# Molecular target: Ubiquitin carboxyl-terminal hydrolase 1 (Homo sapiens) (UniProt O94782)
# Sequence (O94782 whole entry, looked up): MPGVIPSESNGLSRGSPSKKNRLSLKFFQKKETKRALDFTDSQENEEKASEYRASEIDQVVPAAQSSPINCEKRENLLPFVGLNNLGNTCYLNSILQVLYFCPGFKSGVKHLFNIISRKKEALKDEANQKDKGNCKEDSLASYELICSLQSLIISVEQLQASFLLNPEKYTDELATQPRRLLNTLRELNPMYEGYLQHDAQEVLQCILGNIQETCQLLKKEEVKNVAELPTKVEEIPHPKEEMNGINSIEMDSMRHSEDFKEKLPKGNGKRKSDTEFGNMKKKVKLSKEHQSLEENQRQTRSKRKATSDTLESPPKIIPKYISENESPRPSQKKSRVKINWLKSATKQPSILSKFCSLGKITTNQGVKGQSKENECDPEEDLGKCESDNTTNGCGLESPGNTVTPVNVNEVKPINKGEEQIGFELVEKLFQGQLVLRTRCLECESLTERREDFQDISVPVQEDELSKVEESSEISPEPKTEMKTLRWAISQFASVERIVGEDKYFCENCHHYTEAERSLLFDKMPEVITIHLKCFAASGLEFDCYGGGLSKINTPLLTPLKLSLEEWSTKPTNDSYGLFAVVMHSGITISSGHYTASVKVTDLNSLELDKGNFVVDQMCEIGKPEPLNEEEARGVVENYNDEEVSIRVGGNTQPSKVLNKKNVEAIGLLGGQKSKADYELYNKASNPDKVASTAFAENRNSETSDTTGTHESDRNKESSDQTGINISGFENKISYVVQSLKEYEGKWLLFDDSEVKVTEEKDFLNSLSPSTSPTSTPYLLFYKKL
# Experiment: Inhibitors of USP1/UAF1: Pilot qHTS (AID 504865); further: nearly all actives have a fitted effect of over 35% in size
# Settings: purified USP1/UAF1, Ub-rhodamine cleavage fluorescence; series mostly up to 114 µM
# Outline: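 In 50mM HEPES pH 7.8 containing 0.5mM EDTA, 1mM TCEP, 0.1 mg/ml BSA and 0.01% Tween-20, 1nM USP1/UAF1 is exposed to compound for 15 min, then Ub-Rho (150nM final) is added and fluorescence is read over time.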
# Potency means the concentration at half of the fitted maximal effect.
row,SMILES,Potency
1,CC(=O)c1ccc2c(c1)N(CCCN1CCC(CCO)CC1)c1ccccc1S2,inactive
2,CCCCC(CC)CN=C(N)NC(N)=NCCCCCCN=C(N)NC(N)=NCC(CC)CCCC (stereo not drawn),22.4 µM (active)
3,CCn1cc(C(=O)O)c(=O)c2cnc(N3CCCC3)nc21,inactive
4,CCN(CCCc1ccccc1)CCCc1ccccc1,inactive
5,CN1CCN(C(c2ccccc2)c2ccccc2)CC1,inactive
6,C/C=C/c1ccc(OC)cc1,inactive
7,O=C(CCCN1CCC(O)(c2ccc(Br)cc2)CC1)c1ccc(F)cc1,inactive
8,CC(=O)Nc1c(I)cc(I)c(C(=O)O)c1I,inactive
9,CCC(C(=O)OCCN(CC)CC)c1ccccc1 (stereo not drawn),inactive
10,COc1ccc(CN2CCN(C(c3ccc(F)cc3)c3ccc(F)cc3)CC2)c(OC)c1OC,inactive
11,COc1cc(C(=S)N2CCOCC2)cc(OC)c1OC,inactive
12,Clc1ccc2c(c1)CCc1cccnc1C2=C1CCNCC1,inactive
13,NCCC(O)(P(=O)(O)O)P(=O)(O)O,inactive
14,Oc1ccc(Cl)c2cccnc12,inactive
15,Cc1ccnc(NS(=O)(=O)c2ccc(N)cc2)n1,inactive
16,COCc1c(C(C)C)nc(C(C)C)c(/C=C/[C@@H](O)C[C@@H](O)CC(=O)O)c1-c1ccc(F)cc1,inactive
17,COc1c2occc2c(OC)c2c(=O)cc(C)oc12,39.8 µM (active)

row,SMILES,Potency
1,CC(=O)OCC(=O)[C@@]1(OC(C)=O)[C@@H](C)C[C@H]2[C@@H]3C[C@H](F)C4=CC(=O)C=C[C@]4(C)[C@@]3(F)[C@@H](O)C[C@@]21C,inactive
2,c1ccc(OCc2ccc(CCCN3CCOCC3)cc2)cc1,inactive
3,Cc1c(C(N)=O)cc([N+](=O)[O-])cc1[N+](=O)[O-],inactive
4,NC(CO)(CO)CO,inactive
5,O=C1OCCN1/N=C/c1ccc([N+](=O)[O-])o1,inactive
6,COc1ccc(C2C(=O)c3ccccc3C2=O)cc1,inactive
7,OCc1ccccc1O,inactive
8,CCOC(=O)c1cccc(N)c1,inactive
9,O=C1[C@H]2CCCC[C@H]2C(=O)N1CCCCN1CCN(c2nsc3ccccc23)CC1,inactive
10,CCOc1ccc(NC(=O)CC(C)O)cc1 (stereo not drawn),inactive
11,O=C(O)CNC(=O)c1ccccc1,inactive
12,CC(=O)N(O)CCCCCNC(=O)CCC(=O)N(O)CCCCCNC(=O)CCC(=O)N(O)CCCCCN,inactive
13,CCN(CC)C(=O)/C(C#N)=C/c1cc(O)c(O)c([N+](=O)[O-])c1,inactive
14,O=C(N/N=C/c1ccccc1O)c1ccncc1,inactive
15,CC(=O)OCC(=O)NCCCOc1cccc(CN2CCCCC2)c1,inactive
16,CCN(CC)C(=O)N1CCN(C)CC1,inactive
